Compounds without any hit were thinned out: in the full panel of roughly 79,000, 15% have a hit. Active and inactive are the calls of the source. Rule as the data show it: active = growth inhibition above about 70%; inactive = the rest.

The nature of the assay: NCI Yeast Anticancer Drug Screen. Data for the mlh1 rad18 strain (AID 175). The conditions noted are these: S. cerevisiae mlh1 rad18 strain growth inhibition; at 50.0 µM; active compounds read high. In short, it runs like this: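 Cells of a genetically altered yeast strain, deficient in DNA damage repair, were treated with compound. Their growth was then compared with that of vehicle-treated cultures to give inhibition.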
With `COC(=O)C(C)=C1CCCCC1`, the growth inhibition is -13.2% (inactive).

With `CCn1c2ccccc2c2cc(N)c(N=Nc3ccc(-c4ccc(N)c(OC)c4)cc3OC)cc21`, the growth inhibition was 29.8% (inactive).

Regarding `O=S1C=Cc2ccccc21` (stereo not given), the growth inhibition was 7.1% (inactive).

`CCN(CC)c1ccc(N=C2C=CC(=O)C(C)=C2)c(C)c1`: the growth inhibition is 3.05% (inactive).

On to `N#CCCOCC(OCCC#N)C(OCCC#N)C(OCCC#N)C(COCCC#N)OCCC#N` (stereo not given), for which the growth inhibition is -13.2% (inactive).

With `Nc1nc(N)nc(CNc2c(Br)cc(Br)cc2Br)n1`, the growth inhibition was 4.95% (inactive).

In the case of `CN(C)CC(c1ccccc1)C(O)(c1ccccc1)c1ccccc1` (stereo not given), the growth inhibition is 3.05% (inactive).

Consider `CC(=O)N1C(Nc2nccs2)CCN1c1ccccc1` (stereo not given), for which the growth inhibition was -34.2% (inactive).

Consider `O=C1C2CCSCN2C(=O)N1c1ccccc1` (stereo not given), for which the growth inhibition is -19% (inactive).

In the case of `CCCCc1c[nH]n(C(N)=NCCSCc2nc[nH]c2C)c1=O`, the growth inhibition is -4.75% (inactive).

Turning to `COc1ccc(/C(C#N)=C\c2ccc(N(C)C)cc2)cc1`, the growth inhibition was -14.3% (inactive).

Consider `Nc1ccc(S(=O)(=O)OCCOc2ccccc2)cc1`, for which the growth inhibition is -7.3% (inactive).

Consider `CN1CCC(O)(/C=C\C2(O)CCN(C)CC2)CC1`, for which the growth inhibition is -22.1% (inactive).

Regarding `N#CC(C#N)CN(C1=NCCO1)c1cccc2c1CCCC2`, the growth inhibition is 14.3% (inactive).

Take `C(=C/c1ccc(-c2ccccc2)cc1)/C=C/c1ccc(-c2ccccc2)cc1`: the growth inhibition was 17.9% (inactive).

With `CC(C)S(=O)(=O)/C=C(\I)c1ccccc1`, the growth inhibition was -11.4% (inactive).

Regarding `Cc1[nH]c(=O)nc(N/N=C/c2ccc(Cl)cc2)c1C(=O)Nc1ccc(Cl)cc1`, the growth inhibition is -12.5% (inactive).

`c1cc(C2CCCCC2)ccc1C1CCCCC1`: the growth inhibition was -3.9% (inactive).

Turning to `CCOc1ccc(/C=C2\N=C(c3ccc([N+](=O)[O-])cc3)OC2=O)cc1`, the growth inhibition was 8.15% (inactive).

In the case of `CC(C)OC(=O)N1CCCC1`, the growth inhibition was -17.4% (inactive).

With `CN(C(=O)Cl)c1ccccc1`, the growth inhibition was 16.8% (inactive).

Regarding `O=C(O)c1cccc(Sc2ccccc2)c1`, the growth inhibition is 16.6% (inactive).

`C[C@@]1(N2C(=O)OC(c3ccccc3)C2=O)C(=O)N2CCS[C@@]21c1ccccc1` (stereo not given in full): the growth inhibition is 1.25% (inactive).

With `O=NN(CCCl)C(=O)N[C@H]1CCC[C@@H](O)C1`, the growth inhibition was 6% (inactive).

Turning to `Cc1cc2c(cc1C=O)C(C)(C)CCC2`, the growth inhibition was 26.2% (inactive).

In the case of `COc1cccc(OC(=O)Nc2cccc(Cl)c2)c1`, the growth inhibition was 51.6% (inactive).

In the case of `CCOC(=O)CC1(O)C(=O)N(Cc2ccccc2)c2ccccc21` (stereo not given), the growth inhibition is -15.1% (inactive).

As for `CC1(C)S[C@H](c2ccccc2C(=O)O)N[C@@H]1CC(=O)O`, the growth inhibition is -31.4% (inactive).

Take `OCCN(CCO)c1cc(/C=C/c2c3ccccc3cc3ccccc23)nc2ccccc12`: the growth inhibition was 95.7% (active).

Regarding `O=C(O)c1cc(C2CC2)nc2ccc(Br)cc12`, the growth inhibition is 19.8% (inactive).

Consider `COC(=O)C(Cc1nc2ccccc2[nH]c1=O)C(=O)C(=O)Nc1ccc(OC)cc1[N+](=O)[O-]` (stereo not given), for which the growth inhibition was 5.5% (inactive).

For the compound `O=C1OCC(CN2CCC(n3c(=O)[nH]c4ccccc43)CC2)=C1c1ccccc1`, the growth inhibition was -35.9% (inactive).

`COc1cc2c(cc1OC)C(=O)/C(=C/c1ccc(N(C)C)cc1)CC2`: the growth inhibition is -39.8% (inactive).

Turning to `COc1ccc2c(c1)N=C(NNC1=Nc3cc(OC)ccc3SC1)CS2`, the growth inhibition was 3.9% (inactive).

For the compound `O=C1c2ccccc2N2OC3(N4CCOCC4)CCCC3C12c1ccccc1` (stereo not given), the growth inhibition was 48.5% (inactive).

With `CC(=O)OCC(OC(C)=O)C1OC2OC(C)(C)OC2C1OS(C)(=O)=O` (stereo not given), the growth inhibition is 4.95% (inactive).

Regarding `O=C(c1ccccc1)[C@@H]1C[C@H](Sc2ccccc2)c2cc(Cl)ccc2N1`, the growth inhibition was -3.5% (inactive).

With `O=C1CSSCC(=O)NCCCN1`, the growth inhibition is 28.2% (inactive).

Regarding `COC1(C)C=NCC(C)(C)NC(=O)C(C)(OC)C=NCC(C)(C)NC1=O` (stereo not given), the growth inhibition is -26.5% (inactive).

As to `Cc1cc(CC(=S)[S-])[n+](C)c(CC(=S)S)c1`, the growth inhibition was 19.8% (inactive).

Source of the values: PubChem BioAssay (NCI).
